Assay outcomes (PubChem BioAssay)
Rows were chosen to be rich in hits. Some 19% of all compounds tested hit in one or more screens of this group.
HT1080NT lethal – kills 2HG-producing HT-1080-NT fibrosarcoma cells; HT-1080-NT fibrosarcoma viability, CellTiter-Glo ATP luminescence, 48 h; Potency, µM (doses to about 46.1 µM), without a hit: at the highest dose activity, negative = less viability, actives largely listed as cytotoxic; 360,000 compounds, 1.6% hits; AID 686970;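 also: NT is the 2HG producing partner of a matched IDH1 knockdown line; 0% = DMSO-treated cells and -100% = media-only wells without cells; nearly all actives have a fitted effect of over 55% in size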
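HT-1080-NT fibrosarcoma cells (2HG-overproducing), 750 cells/well in RPMI with 5% FBS, dosed after 2 h and incubated 48 h at 37C. CellTiter-Glo luminescence normalized to DMSO and no-cell wells; concentration-response curves fitted and classed.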
KB-3-1 tox – kills parental KB-3-1 adenocarcinoma cells; KB-3-1 viability, CellTiter-Glo ATP luminescence, 72 h; Potency, µM (titrated, usually from 46.1 µM), hits mostly cytotoxic; 400,000 compounds, 1.4% hits; also: nearly all actives have a fitted effect of over 60% in size
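Multi-concentration cytotoxicity screen in KB-3-1 cells grown in DMEM lacking phenol red with 10% FBS. After 72 h at 37 °C with compound, ATP-dependent luminescence was recorded.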
HT1080 IDH1KD tx – kills HT-1080 cells with IDH1 knockdown | HT-1080 IDH1 knockdown viability, ATP luminescence, 48 h | Potency, µM (titrated, usually from 46.1 µM), inactives show top-dose activity, negative = toxicity, most hits filed as cytotoxic | 360,000 compounds, 2% hits;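 also: 0% = DMSO wells and -100% = cell-free medium wells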
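HT-1080-IDH1KD cells (IDH1 knocked down), 750/well in RPMI with 5% FBS, treated with compound 48 h at 37 degrees C. Viability by CellTiter-Glo luminescence, normalised to DMSO and no-cell wells; concentration-response curves classed.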
DT40 TDP1 no CPT – qHTS for Inhibitors of human tyrosyl-DNA phosphodiesterase 1 (TDP1): qHTS in cells in absence of CPT; DT40 Tdp1-/- hTDP1 cells, no CPT, ATP luminescence, 48 h; Potency, µM (titrated, usually from 46.2 µM), without a hit: at the top dose activity change, negative = growth inhibition, usual class: inhibitors; 420,000 compounds, 15% hits; also: nearly all actives have a fitted effect of over 55% in size
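Stably hTDP1-transfected Tdp1-null chicken DT40 cells were treated with library compounds minus camptothecin and grown for at least 48 hr at 37 °C, after which cellular ATP was quantified by luminescence.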
DT40 TDP1 CPT – DT40-hTDP1 cell growth loss with CPT; chicken DT40 Tdp1-/-;hTDP1 cells + 20 nM CPT, ATP luminescence, 48 h; Potency, µM (series often up to 46.2 µM), without a hit: at the top dose activity change, negative = growth inhibition, usual class: inhibitors; 420,000 compounds, 12% hits; also: nearly all actives have a fitted effect of over 55% in size
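Chicken DT40 Tdp1-/- cells complemented with human TDP1, 400 cells/well, exposed to compounds plus 20 nM camptothecin for at least 48 h at 37 C; viability read as ATP content by CellTiter-Glo luminescence.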
KB-V1 MDR tox – KB-V1 MDR subline cytotoxicity. KB-V1 MDR cells viability, CellTiter-Glo, 72 h. Potency, µM (doses to about 46.1 µM), actives largely listed as cytotoxic. 400,000 compounds, 3.4% hits. AID 1347076; also: nearly all actives have a fitted effect of over 60% in size
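Cytotoxicity toward P-gp-expressing KB-V1 cells was determined as loss of CellTiter-Glo luminescence after 72 h at 37 degrees C. Compounds were tested in quantitative HTS format across a concentration range, with curves fitted to normalized data.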
Active calls of the source: *; [ ] = dose if it differs, or a comment. Calls follow the shape of the dose curve; as a rule, active = well fitted curve in the direction sought with a large enough effect; inconclusive = small, poorly fitted or top-dose-only effect, or another doubt; inactive = no such curve, though single readings can be large; an effect the other way counts as inactive or inconclusive. Unless noted, % is scaled to controls: 0 for no effect and ±100 for the full control effect; potency is read from the fitted curve at half-maximal effect.

COC(=O)c1c(OCc2cccnc2)cc(=O)n2c1CCN(C(=O)c1c3c(nn1C)CCCC3)CC2 was read as DT40 TDP1 no CPT -11% and DT40 TDP1 CPT -2%.
For CCN(CC)c1ccc(S(=O)(=O)N2CCOCC2)cc1NC(=O)COC(=O)/C=C/c1ccccc1 the results were HT1080NT lethal 8%, KB-3-1 tox inactive, HT1080 IDH1KD tx 0%, DT40 TDP1 no CPT inconclusive, DT40 TDP1 CPT 18µM* and KB-V1 MDR tox inactive.
COc1ccc(C(=O)NCc2nnc(SCC(=O)N3CCC(C)CC3)o2)cc1 was read as HT1080NT lethal 3%, KB-3-1 tox inactive, HT1080 IDH1KD tx 4%, DT40 TDP1 no CPT -7%, DT40 TDP1 CPT -2% and KB-V1 MDR tox inactive.
Cc1cc(C)cc(NC(=O)CCCn2c3ccccc3c(=O)c3ccccc32)c1 was read as KB-3-1 tox inconclusive, DT40 TDP1 no CPT 23µM*, DT40 TDP1 CPT inconclusive and KB-V1 MDR tox inconclusive.
CC1(C(=O)NS(=O)(=O)c2ccc(Cl)cc2)CCN1C(=O)c1ccc(C2CCCCC2)cc1 (stereo unspecified) was read as HT1080NT lethal 5%, KB-3-1 tox inactive, HT1080 IDH1KD tx 3%, DT40 TDP1 no CPT -2%, DT40 TDP1 CPT -4% and KB-V1 MDR tox inactive.
For CCN(CC)S(=O)(=O)c1ccc(N2CCCC2)c(NC(=O)Cc2ccccc2)c1 the results were HT1080NT lethal -2%, KB-3-1 tox inactive, HT1080 IDH1KD tx 9%, DT40 TDP1 no CPT 15µM*, DT40 TDP1 CPT inconclusive and KB-V1 MDR tox inactive.
Screening Cc1ccccc1NC(=O)C(NS(=O)(=O)c1ccc2c(c1)c(=O)n(C)c(=O)n2C)c1ccccc1 (stereo unspecified) returned HT1080NT lethal 2%, KB-3-1 tox inactive, HT1080 IDH1KD tx 2%, DT40 TDP1 no CPT 16µM*, DT40 TDP1 CPT inconclusive and KB-V1 MDR tox inconclusive.
CCCC(=O)C1=C(c2ccc(C)c(C)c2)N(C(=O)CCC)n2c(CC)nnc2S1 was read as DT40 TDP1 no CPT 23µM* and DT40 TDP1 CPT inconclusive.
Cn1ncc([N+](=O)[O-])c1C(=O)Nc1ccc(-c2nc3ccccc3[nH]2)cc1 was read as HT1080NT lethal inconclusive, KB-3-1 tox inactive, HT1080 IDH1KD tx -15%, DT40 TDP1 no CPT 18µM*, DT40 TDP1 CPT inconclusive and KB-V1 MDR tox inactive.
Screening C#CCN(C[C@@H]1[C@@H](OC(=O)NCc2ccccc2F)[C@@H](OC(=O)NCc2ccccc2F)CN(C(=O)OC(C)C)N1C(=O)OC(C)C)S(=O)(=O)c1ccc(C)cc1 returned HT1080NT lethal 0%, KB-3-1 tox inactive, HT1080 IDH1KD tx 4%, DT40 TDP1 no CPT 7.3µM*, DT40 TDP1 CPT 7.3µM* and KB-V1 MDR tox inactive.
For Cc1nn(Cc2c(Cl)cccc2Cl)c(C)c1C(=O)NCc1ccc(C)n1C the results were HT1080NT lethal -1%, KB-3-1 tox inactive, HT1080 IDH1KD tx -1%, DT40 TDP1 no CPT -27%, DT40 TDP1 CPT inconclusive and KB-V1 MDR tox inactive.
Screening Cc1ccc(OCc2ccc(C(=O)NCc3cccnc3)cc2)cc1C returned HT1080NT lethal inconclusive, KB-3-1 tox inconclusive, HT1080 IDH1KD tx 18µM*, DT40 TDP1 no CPT 5.2µM*, DT40 TDP1 CPT 3.3µM* and KB-V1 MDR tox inconclusive.
For COC(=O)C1(C(=O)OC)c2ncccc2N(S(=O)(=O)c2ccc(C)cc2)C1CC(=O)c1ccccc1 (stereo unspecified) the results were HT1080NT lethal 0%, KB-3-1 tox inactive, HT1080 IDH1KD tx 5%, DT40 TDP1 no CPT inconclusive, DT40 TDP1 CPT inconclusive and KB-V1 MDR tox inactive.
Screening CCN(CC)S(=O)(=O)c1ccc2oc(C(=O)NCc3ccc(F)cc3)c(C)c2c1 returned HT1080NT lethal -21%, KB-3-1 tox inactive, HT1080 IDH1KD tx -21%, DT40 TDP1 no CPT 13µM*, DT40 TDP1 CPT 13µM* and KB-V1 MDR tox inactive.
`C[C@H](CO)N1C[C@H](C)[C@H](CN(C)S(=O)(=O)c2cccc(F)c2)Oc2cc(Br)ccc2S1(=O)=O` gave HT1080NT lethal 10%, KB-3-1 tox inactive, HT1080 IDH1KD tx 7%, DT40 TDP1 no CPT 21µM*, DT40 TDP1 CPT 26µM* and KB-V1 MDR tox inactive.
`COc1ccccc1NC(=O)C1=C(C)Nc2nc(CCCO)nn2C1c1cccc(O)c1` (stereo unspecified) gave KB-3-1 tox inactive, DT40 TDP1 no CPT -16%, DT40 TDP1 CPT -2% and KB-V1 MDR tox inconclusive.
For CC(=O)Cc1nsc(NC(=O)c2ccc(-c3cccc(Cl)c3)o2)n1 the results were HT1080NT lethal -23%, KB-3-1 tox inconclusive, HT1080 IDH1KD tx inconclusive, DT40 TDP1 no CPT 16µM*, DT40 TDP1 CPT 16µM* and KB-V1 MDR tox inactive.
For CCN(C(=O)CSc1nc2cc(C(=O)O)ccc2c(=O)n1-c1ccccc1F)C1CCS(=O)(=O)C1 (stereo unspecified) the results were HT1080NT lethal 11%, KB-3-1 tox inactive, HT1080 IDH1KD tx 11%, DT40 TDP1 no CPT 6%, DT40 TDP1 CPT -13% and KB-V1 MDR tox inactive.
`O=C(/C=C/c1ccccc1)N1CCN(c2c(Cl)cccc2[N+](=O)[O-])CC1` gave HT1080NT lethal -6%, KB-3-1 tox inactive, HT1080 IDH1KD tx -9%, DT40 TDP1 no CPT 16µM*, DT40 TDP1 CPT 23µM* and KB-V1 MDR tox inactive.
`COc1ccccc1-c1ccc(C(=O)NCCN2CCOCC2)c(N2CCN(c3ccccc3F)CC2)n1` gave DT40 TDP1 no CPT -24% and DT40 TDP1 CPT 3%[9.04 µM].
Screening O=C(c1cnn2c(C(F)F)cc(-c3ccccc3)nc12)N1CCc2ccccc21 returned HT1080NT lethal 2%, KB-3-1 tox inactive, HT1080 IDH1KD tx 3%, DT40 TDP1 no CPT inconclusive, DT40 TDP1 CPT 18µM* and KB-V1 MDR tox inactive.
`O=C(CSc1nc2ccccc2n1Cc1cccc(F)c1)NCc1ccccc1` gave KB-3-1 tox inactive, DT40 TDP1 no CPT inconclusive, DT40 TDP1 CPT inconclusive and KB-V1 MDR tox inactive.
Screening COc1cccc(-c2cc3c(c(OC)c2)OCCN(Cc2cccn2-c2ccccn2)C3)c1 returned DT40 TDP1 no CPT -7% and DT40 TDP1 CPT 18%[9.04 µM].
CN1CCCC2(CCN(C(=O)c3cccc(F)c3)CC2)C1 was read as DT40 TDP1 no CPT 4% and DT40 TDP1 CPT 6%.
For CCC(=O)NC(c1ccc(Cl)cc1Cl)c1ccc2cccnc2c1O (stereo unspecified) the results were HT1080NT lethal 15µM*, KB-3-1 tox inconclusive, HT1080 IDH1KD tx inconclusive, DT40 TDP1 no CPT 5.2µM*, DT40 TDP1 CPT 5.2µM* and KB-V1 MDR tox inactive.
